Assay outcomes (PubChem)
This excerpt belongs to a sample that is enriched for hits.
RBX1-CUL1 inh = inhibitors of human ROC1-CUL1 ubiquitin ligase activity | E3 ubiquitin-protein ligase RBX1 (Homo sapiens) + Cullin-1 (Homo sapiens), P62877+Q13616 | in vitro K48 di-Ub FRET, acceptor:donor ratio, 45 min | hit rate 0.6% among 140,000 | inhibition, % at 10 µM; in the data active = inhibition above about 25%
* hit, by the source's call.

COc1ccc(N2CCN(C(=O)C(C)Oc3ccccc3C)CC2)cc1 (stereo not drawn) was read as RBX1-CUL1 inh 2.2.
For Cc1ncc2c(c1-c1nnn(CC(=O)Nc3ccnn3CC(C)C)n1)CCC2 the results were RBX1-CUL1 inh 8.1.
Screening Brc1nsc(SCSc2nc(Br)ns2)n1 returned RBX1-CUL1 inh 33.3*.
Screening Cc1occc1C(=O)N1CCC(N2CCCC(C(=O)NC3CC3)C2)CC1 (stereo not drawn) returned RBX1-CUL1 inh 25.0*.
`O=C(Nc1ccccc1F)N1CCN(c2ccccc2Cl)CC1` gave RBX1-CUL1 inh 4.5.
Nc1nc(NCc2ccccc2)nc(-c2cc(Cl)ccc2O)n1 was read as RBX1-CUL1 inh 3.2.
COc1ccc(CNc2c(F)c(F)c3nc4c(cc3c2F)c(-c2ccccc2)nn4C)cc1 was read as RBX1-CUL1 inh 95.6*.
CC1(N2CCOCC2)C(=O)c2ccccc2C1=O was read as RBX1-CUL1 inh -0.2.
For O=C1C(=O)N(c2ccccn2)C(c2ccccc2Cl)C1C(=O)c1ccccc1 (stereo not drawn) the results were RBX1-CUL1 inh 28.9*.
For COc1ccc(C(=O)Oc2ccc(/C=c3/sc4n(c3=O)C(c3ccccc3Cl)C3=C(N=4)c4ccccc4CC3)cc2)cc1 (stereo not drawn) the results were RBX1-CUL1 inh -8.8.
O=C1NN(c2ccccc2)C(=O)/C1=C/c1cc(Br)ccc1OCc1ccc(Cl)c(Cl)c1 was read as RBX1-CUL1 inh 72.3*.
Screening CCc1cccc(C)c1NC(=O)c1nnn(-c2cc(C)ccc2C)c1C returned RBX1-CUL1 inh 8.7.
Screening Cc1nc(N(C)C2CCCCC2)ncc1C(C)NC(=O)CCc1cnccn1 (stereo not drawn) returned RBX1-CUL1 inh 2.0.
Screening CCN(CC)c1ccc(C2C(C(=O)Nc3ccccc3C)C(C)=Nc3ncnn32)cc1 (stereo not drawn) returned RBX1-CUL1 inh 9.0.
Screening O=C1OC(c2ccccc2)=N/C1=C\c1ccc(-c2ccc(C(=O)O)cc2)o1 returned RBX1-CUL1 inh 12.7.
Screening O=c1ccccc2c(/C=C/c3ccc(Cl)cc3Cl)nn(-c3ccccc3)c12 returned RBX1-CUL1 inh 26.5*.
For Oc1c(Cl)c(Cl)c2c(c1Cl)CC(Nc1ccc3ncccc3c1)O2 (stereo not drawn) the results were RBX1-CUL1 inh 81.3*.
`CCS(=O)(=O)N1CCCC(C(=O)Nc2cccc(C)c2C)C1` (stereo not drawn) gave RBX1-CUL1 inh 4.7.
COc1ccc2c(=O)c(I)coc2c1 was read as RBX1-CUL1 inh -2.5.
For CCOc1cc(/C=C2\C(=O)NN(c3ccccc3)C2=O)cc(Cl)c1OCc1ccc(Cl)cc1 the results were RBX1-CUL1 inh 7.4.
COc1cc(NS(=O)(=O)c2ccc(NC(=O)Nc3cccc(Cl)c3)cc2)nc(OC)n1 was read as RBX1-CUL1 inh -5.4.
Screening CC1=NN(c2ccc(Cl)c(Cl)c2)C(=O)/C1=C/c1ccc(C)cc1 returned RBX1-CUL1 inh -8.1.
Screening CC(C)(C)C(=O)OC1C(OC(=O)C(C)(C)C)C(OC(=O)C(C)(C)C)C(OC(=O)C(C)(C)C)C(OC(=O)C(C)(C)C)C1OC(=O)C(C)(C)C (stereo not drawn) returned RBX1-CUL1 inh -3.8.
Screening COc1ccc(CNC(C)c2cnc(-c3ccncc3)nc2C)c(F)c1 (stereo not drawn) returned RBX1-CUL1 inh -5.1.
For CCOc1cc(C(c2c(C)[nH]n(-c3ccccc3)c2=O)c2c(C)[nH]n(-c3ccccc3)c2=O)ccc1O the results were RBX1-CUL1 inh 38.9*.
O=C1C(Cl)=C(Cl)C(=O)C(CCNc2ncccn2)=C1Cl was read as RBX1-CUL1 inh 97.9*.
`Nc1c(C(=O)c2ccccc2)sc2nc(-c3ccccc3)ccc12` gave RBX1-CUL1 inh -2.8.
Screening CC1=NN(c2ccccc2)C(=O)C1C(c1ccccc1C(=O)O)C1C(=O)N(c2ccccc2)N=C1C (stereo not drawn) returned RBX1-CUL1 inh -3.3.
Cc1ncsc1Cn1ncc(N2CCOCC2)cc1=O was read as RBX1-CUL1 inh 6.4.
CSc1nnc2c(n1)OC(c1ccc(N(C)C)cc1)N(C(C)=O)c1ccc(Cl)cc1-2 (stereo not drawn) was read as RBX1-CUL1 inh 11.0.
`Cc1cc(C(=O)N2CCCC(CCc3ccccc3C)C2)no1` (stereo not drawn) gave RBX1-CUL1 inh 0.8.
Screening O=C(Oc1ccc2c(C(F)(F)F)cc(=O)oc2c1)c1ccccc1 returned RBX1-CUL1 inh -1.3.
For O=C1/C(=C\c2cn(Cc3ccc(F)cc3)c3ccccc23)SC(=Nc2ccccc2)N1CCc1ccccc1 the results were RBX1-CUL1 inh -1.5.
Screening CCC1C(N2CCC(C(=O)N3CCCCC3)CC2)NS(=O)(=O)C1c1ccc(C)cc1 (stereo not drawn) returned RBX1-CUL1 inh -0.2.
`COc1cc(C=C2C(=O)OC(c3ccccc3)OC2=O)cc(Cl)c1O` (stereo not drawn) gave RBX1-CUL1 inh 8.3.
For CCCCN(C)C(=O)C1CCN(c2nc(C)c3ccccc3n2)CC1 the results were RBX1-CUL1 inh 6.8.
Screening CCOC(=O)C1=C(C)N=c2s/c(=C/c3cc(Br)c(O)cc3O)c(=O)n2C1c1ccc(OCC)cc1 (stereo not drawn) returned RBX1-CUL1 inh 66.5*.
Screening COc1cc(NCCCCCCCN)c2ncccc2c1 returned RBX1-CUL1 inh -3.3.
Brc1ccc(-c2nnc(-c3ccco3)nc2N2CCOCC2)cc1 was read as RBX1-CUL1 inh 7.6.
C/C(=N\NC(=O)c1ccc2c(c1)OCO2)c1ccccn1 was read as RBX1-CUL1 inh -0.7.
`Cc1cc(/C=C2\C(=O)NC(=S)N(c3cccc(Cl)c3)C2=O)c(C)n1-c1sc2c(c1C(=O)Nc1ccccc1)CCCC2` gave RBX1-CUL1 inh 8.1.
O=C1CC(NC2CCN(Cc3ccccc3)CC2)C(=O)N1c1ccccc1 (stereo not drawn) was read as RBX1-CUL1 inh 0.8.
Screening O=C(Cn1nnc(-c2ccccc2)n1)N=Nc1c(O)n(Cc2ccccc2Cl)c2ccccc12 returned RBX1-CUL1 inh 2.5.
`Cc1ccc(NC(=O)/C=C/c2ccc(C)o2)c(Br)c1` gave RBX1-CUL1 inh 63.2*.
Screening Cc1[nH]n(-c2ccccc2)c(=O)c1C(c1ccc(OCc2ccc(F)cc2)cc1)c1c(C)[nH]n(-c2ccccc2)c1=O returned RBX1-CUL1 inh -6.9.
COc1cc(C=C2C(=O)NC(=O)NC2=O)cc(I)c1OC was read as RBX1-CUL1 inh -0.1.
For CC(C)(C)c1cc(/C=N/Nc2cnccn2)cc(C(C)(C)C)c1O the results were RBX1-CUL1 inh -6.3.
For O=C1C(=O)N(CCN2CCOCC2)C(c2ccccc2F)C1C(=O)c1ccccc1 (stereo not drawn) the results were RBX1-CUL1 inh 0.1.
Screening CS(=O)(=O)c1ccccc1C(=O)O returned RBX1-CUL1 inh 4.1.
For O=C(Nc1ccc2c(c1)CN(Cc1ccoc1)CC2)C1CCCO1 (stereo not drawn) the results were RBX1-CUL1 inh -9.9.
O=C(/C=C/c1ccccc1)C1C(=O)C(=O)N(c2ccccn2)C1c1ccccc1 (stereo not drawn) was read as RBX1-CUL1 inh 7.5.
CC(C)/C=C/CN1CC[C@@H](N2CCC(O)CC2)[C@H](O)C1 was read as RBX1-CUL1 inh -3.5.
CCOC(=O)c1c(C)sc(-c2c(-c3ccc4c(c3)OCCO4)[nH]c3c2c(=O)[nH]c(=O)n3C)c1O was read as RBX1-CUL1 inh 30.5*.
`COc1cccc(-n2c(C)cc(SCc3ccccc3)c(C(C)=O)c2=S)c1` gave RBX1-CUL1 inh 6.1.
Screening C=CCN(CC=C)C(=O)C1CCCN(C2CCN(Cc3ccccc3)CC2)C1 (stereo not drawn) returned RBX1-CUL1 inh 6.1.
`Cc1cc(/C=C2/C(=O)NC(=S)N(c3ccc(Br)cc3)C2=O)c(C)n1-c1ccccc1` gave RBX1-CUL1 inh 8.4.
CCN(CC)c1ccc(/C=C2\SC(=Nc3ccc(Cl)c(Cl)c3)NC2=O)o1 was read as RBX1-CUL1 inh 28.8*.
COc1cc2c(c(OC)c1)C(=O)C2 was read as RBX1-CUL1 inh 3.2.
CCCC1=NN(c2ccccc2)C(=O)C1C1c2ccccc2Oc2c1c(CCC)nn2-c1ccccc1 (stereo not drawn) was read as RBX1-CUL1 inh -8.9.
